Assay [1] can be described thus: qHTS assay to test for compound auto fluorescence at 535 nm (green) in HEK293 cells (AID 720680; also: % is scaled to controls: 0 for no effect and ±100 for the full control effect). (In qHTS, concentration-response curves come from the screen itself.)
Assay [2] can be described thus: qHTS assay to test for compound auto fluorescence at 460 nm (blue) in HEK293 cell free culture (AID 720681). Also: % is scaled to controls: 0 for no effect and ±100 for the full control effect. An outline of the steps:
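Blue fluorescence (Ex 405/Em 460 nm, triamterene-equivalent) was read immediately after pin transfer of compound or DMSO into medium (DMEM, 10% FBS) without cells.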

Assay [3] can be described thus: qHTS assay to test for compound auto fluorescence at 590 nm (red) in HEK293 cell free culture (AID 720683). Also: % is scaled to controls: 0 for no effect and ±100 for the full control effect. The essentials:
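Red-channel autofluorescence of compounds in culture medium (DMEM, 10% FBS), no cells, measured at 540/590 nm. Rose Bengal sodium is the reference fluorophore for equivalence.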

Assay [4] can be described thus: qHTS assay to test for compound auto fluorescence at 590 nm (red) in HepG2 cell free culture (AID 720684). Also: % is scaled to controls: 0 for no effect and ±100 for the full control effect. The essentials:
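Plate contents were MEM with 10% FBS plus test compound or DMSO, no cells. Fluorescence was recorded with 540 nm excitation and 590 nm emission.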

Assay [5] in a line: qHTS assay to test for compound auto fluorescence at 460 nm (blue) in HepG2 cell free culture (AID 720685). Also: % is scaled to controls: 0 for no effect and ±100 for the full control effect. The essentials:
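Compound (23 nL) or DMSO pinned into cell-free MEM with 10% FBS; blue fluorescence read at 405/460 nm excitation/emission, expressed as auto-fluorescence equivalency to triamterene.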

Assay [6] can be described thus: qHTS assay to test for compound auto fluorescence at 535 nm (green) in HepG2 cell free culture (AID 720686). Also: % is scaled to controls: 0 for no effect and ±100 for the full control effect.
A short description of assay [7]: qHTS assay to test for compound auto fluorescence at 460 nm (blue) in HepG2 cells (AID 720687). Also: % is scaled to controls: 0 for no effect and ±100 for the full control effect. An outline of the steps:
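Blue-channel autofluorescence (Ex/Em 405/460 nm, triamterene-equivalent) was measured after 1 hr compound exposure at 37 C, 5% CO2. Cells were HepG2, plated overnight at 37 C in MEM plus 10% FBS.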

Assay [8] concerns the target Glucocorticoid receptor (Homo sapiens) (UniProt P04150). In words: qHTS assay to identify small molecule agonists of the glucocorticoid receptor (GR) signaling pathway (AID 720691; active = well fitted activation curve with a large enough effect in the signal ratio in the repeat runs, not every such curve was filed as active; the % refers to the signal ratio; also: % is scaled to controls: 0 for no effect and ±100 for the full control effect). The essentials:
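Agonist mode in a HeLa line carrying a GRE-controlled beta-lactamase reporter. Compounds act for 18 h at 37 C before a 2 h room-temperature FRET substrate step and fluorescence reading.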

The nature of assay [9]: qHTS assay to identify small molecule antagonists of the glucocorticoid receptor (GR) signaling pathway - cell viability counter screen (AID 720693). Also: % is scaled to controls: 0 for no effect and ±100 for the full control effect; nearly all actives have a fitted effect of over 55% in size.
Assay [10] can be described thus: qHTS assay for identifying genotoxic compounds that show differential cytotoxicity against isogenic chicken DT40 cell lines with known DNA damage response pathways - wild type cell line (AID 743012). Also: nearly all actives have a fitted effect of over 60% in size. Also: potency is read from the fitted curve at half-maximal effect. The essentials:
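Cells (DT40 wild type, 300/well) are treated with DMSO-dissolved compounds after a ~0.5 h pre-incubation and kept 40 h at 37 C/5% CO2. Viability is then measured by CellTiter-Glo luminescence following 30 min at room temperature.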

Assay [11] in a line: qHTS assay for identifying genotoxic compounds that show differential cytotoxicity against isogenic chicken DT40 cell lines with known DNA damage response pathways - Rev3 mutant cell line (AID 743014). Also: nearly all actives have a fitted effect of over 55% in size. Also: potency is read from the fitted curve at half-maximal effect.
Assay [12] is described as follows: qHTS assay to identify small molecule antagonists of the androgen receptor (AR) signaling pathway - cell viability counter screen (AID 743033; also: % is scaled to controls: 0 for no effect and ±100 for the full control effect; nearly all actives have a fitted effect of over 45% in size).
A short description of assay [13]: qHTS assay to identify small molecule antagonists of the androgen receptor (AR) signaling pathway using the MDA cell line - cell viability counter screen (AID 743041; also: % is scaled to controls: 0 for no effect and ±100 for the full control effect; nearly all actives have a fitted effect of over 45% in size). The essentials:
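R1881-driven MDA-kb2 AR-luc cells, 3,000/well, were dosed with library compounds for 16 h; cell health came from CellTiter-Fluor fluorescence in the reporter wells.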

A short description of assay [14]: qHTS assay to test for compound auto fluorescence at 535 nm (green) in HEK293 cell free culture (AID 720682). Also: % is scaled to controls: 0 for no effect and ±100 for the full control effect. An outline of the steps: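 Green-label autofluorescence (485 nm excitation, 535 nm emission) measured on compound added to cell-free culture medium (DMEM, 10% FBS). Output is expressed relative to fluorescein.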
A short description of assay [15]: qHTS assay for identifying genotoxic compounds that show differential cytotoxicity against isogenic chicken DT40 cell lines with known DNA damage response pathways - Rad54/Ku70 mutant cell line (AID 743015). Also: nearly all actives have a fitted effect of over 60% in size. Also: potency is read from the fitted curve at half-maximal effect.
Assay [16] concerns the target Glucocorticoid receptor (Homo sapiens) (UniProt P04150). As to the kind of experiment: qHTS assay to identify small molecule antagonists of the glucocorticoid receptor (GR) signaling pathway (AID 720692; active = well fitted inhibition curve with a large enough effect in the signal ratio in the repeat runs, not every such curve was filed as active; the % refers to the signal ratio; also: % is scaled to controls: 0 for no effect and ±100 for the full control effect). An outline of the steps:
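Cells plated, rested 4 h at 37 C/5% CO2; compounds in DMSO pin-transferred; dexamethasone added to 5 nM final; 18 h at 37 C; B/G FRET substrate added, 2 h room temperature; fluorescence measured.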

Assay [17] has as its target Androgen receptor (Homo sapiens) (UniProt P10275). In words: qHTS assay to identify small molecule antagonists of the androgen receptor (AR) signaling pathway (AID 743035; active = well fitted inhibition curve with a large enough effect in the signal ratio in the repeat runs, not every such curve was filed as active; the % refers to the signal ratio; also: potency is read from the fitted curve at half-maximal effect). An outline of the steps: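 Antagonism is scored as loss of R1881-driven beta-lactamase reporter expression in HEK293 cells carrying the reporter under a UAS element, after 16 h co-treatment at 37C and a 2 h room-temperature FRET substrate read.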

For assay [18] the target is unchanged. As to the kind of experiment: qHTS assay to identify small molecule agonists of the androgen receptor (AR) signaling pathway using the MDA cell line (AID 743040; also: % is scaled to controls: 0 for no effect and ±100 for the full control effect; nearly all actives have a fitted effect of over 20% in size). An outline of the steps:
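After a 5 h incubation at 37C and 0% CO2, MDA-kb2 reporter cells were dosed with compounds in DMSO and kept 16 h under the same conditions. Luciferase activity was then read as luminescence with ONE-Glo.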

For assay [19] the target is unchanged. In words: qHTS assay to identify small molecule antagonists of the androgen receptor (AR) signaling pathway using the MDA cell line (AID 743042; also: % is scaled to controls: 0 for no effect and ±100 for the full control effect; nearly all actives have a fitted effect of over 55% in size). The essentials: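 Antagonist mode: compounds plus R1881 agonist added to MDA-kb2 AR-luc cells, incubated 16 h at 37C. Luciferase reporter luminescence quantified, with multiplexed CellTiter-Fluor readout for cell viability.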

These results are taken from PubChem BioAssay (Tox21).

Unmarked numbers belong to inactive results. Results filed as inconclusive are left out. The source made the active and inactive calls. Unless noted, calls follow the shape of the dose curve; as a rule, active = well fitted curve in the direction sought with a large enough effect in the repeat runs; inconclusive = weak or mixed curves; inactive = no such curve, though single readings can be large; an effect the other way counts as inactive or inconclusive.

Sequence of Glucocorticoid receptor (Homo sapiens) (P04150 whole entry, looked up): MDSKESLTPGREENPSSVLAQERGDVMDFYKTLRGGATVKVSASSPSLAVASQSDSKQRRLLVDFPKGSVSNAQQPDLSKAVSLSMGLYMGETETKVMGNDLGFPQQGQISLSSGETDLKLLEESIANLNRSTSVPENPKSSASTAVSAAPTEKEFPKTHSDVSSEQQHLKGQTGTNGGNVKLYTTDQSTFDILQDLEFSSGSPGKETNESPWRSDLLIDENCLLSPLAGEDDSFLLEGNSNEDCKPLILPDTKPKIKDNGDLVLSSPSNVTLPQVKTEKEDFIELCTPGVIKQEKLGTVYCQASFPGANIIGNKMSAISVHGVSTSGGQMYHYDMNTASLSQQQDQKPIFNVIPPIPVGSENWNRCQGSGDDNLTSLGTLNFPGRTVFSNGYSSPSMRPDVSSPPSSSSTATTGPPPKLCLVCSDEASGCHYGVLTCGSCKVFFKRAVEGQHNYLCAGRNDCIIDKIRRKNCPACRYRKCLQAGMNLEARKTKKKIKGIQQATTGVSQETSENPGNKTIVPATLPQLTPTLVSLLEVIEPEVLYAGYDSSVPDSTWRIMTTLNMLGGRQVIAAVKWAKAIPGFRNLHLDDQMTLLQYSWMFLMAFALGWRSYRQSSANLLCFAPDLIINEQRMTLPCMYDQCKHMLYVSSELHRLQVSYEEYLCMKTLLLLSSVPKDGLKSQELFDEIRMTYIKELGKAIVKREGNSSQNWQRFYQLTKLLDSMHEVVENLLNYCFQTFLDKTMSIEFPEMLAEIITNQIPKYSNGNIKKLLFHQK
Sequence of Androgen receptor (Homo sapiens) (P10275 whole entry, looked up): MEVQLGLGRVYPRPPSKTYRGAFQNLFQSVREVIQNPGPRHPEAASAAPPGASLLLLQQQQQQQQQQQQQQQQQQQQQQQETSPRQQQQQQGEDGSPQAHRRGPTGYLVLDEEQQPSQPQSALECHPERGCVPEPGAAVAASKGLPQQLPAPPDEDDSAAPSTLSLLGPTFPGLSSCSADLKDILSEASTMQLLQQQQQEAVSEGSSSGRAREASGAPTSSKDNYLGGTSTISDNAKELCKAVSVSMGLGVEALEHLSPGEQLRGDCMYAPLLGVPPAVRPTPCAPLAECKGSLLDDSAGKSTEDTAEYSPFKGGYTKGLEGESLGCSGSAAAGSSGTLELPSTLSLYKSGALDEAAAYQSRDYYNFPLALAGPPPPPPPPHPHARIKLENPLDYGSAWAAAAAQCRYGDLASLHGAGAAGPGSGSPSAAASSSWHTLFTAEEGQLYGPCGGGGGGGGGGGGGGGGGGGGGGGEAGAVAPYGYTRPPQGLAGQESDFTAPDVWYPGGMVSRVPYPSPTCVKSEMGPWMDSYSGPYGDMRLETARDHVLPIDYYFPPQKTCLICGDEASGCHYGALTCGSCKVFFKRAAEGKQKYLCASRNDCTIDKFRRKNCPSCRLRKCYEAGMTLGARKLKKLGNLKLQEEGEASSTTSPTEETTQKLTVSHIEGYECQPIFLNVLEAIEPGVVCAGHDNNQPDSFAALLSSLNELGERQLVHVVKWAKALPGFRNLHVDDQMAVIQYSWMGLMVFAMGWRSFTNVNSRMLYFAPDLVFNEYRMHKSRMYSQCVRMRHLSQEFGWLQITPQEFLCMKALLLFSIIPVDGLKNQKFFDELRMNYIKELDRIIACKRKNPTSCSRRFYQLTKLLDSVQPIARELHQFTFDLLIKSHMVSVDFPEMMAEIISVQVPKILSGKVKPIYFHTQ

As for `CC(C)c1ccccc1C(C)C`, the call in assay [1], in assay [3], in assay [4] and in [6] was inactive. The Potency entry in [2], in assay [5], in assay [7], in assay [8], in assay [9] and in [10] was “inactive” in each case. The Potency result in assay [11], in assay [12] and in assay [13] was “inactive” in each case.
As to `CCOC(=O)C1=C(C)NC(C)=C(C(=O)OC)C1c1cccc([N+](=O)[O-])c1` (stereo unspecified), the molecule was classed as inactive in [1], in [14], in assay [3], in assay [4] and in assay [6]. In addition, the Potency result in assay [2], in [5], in assay [7], in [9], in assay [12] and in [13] was “inactive” each time. The Potency in [10] and in assay [15] was 26.6 µM (active) each time.
`CN1CCC(OC(c2ccccc2)c2ccccc2)CC1`: the fluorescence, % of fluorescein in [1] is -0.132% [at 18.6 µM]. For the same molecule, the fluorescence, % of fluorescent control is -0.231% [at 18.6 µM] in assay [2], 0.167% [at 18.6 µM] in assay [3], -0.163% [at 18.6 µM] in [5] and -0.0097% [at 18.6 µM] in [7]. The fluorescence, % of Rose Bengal in [4] is 0.0772% [at 18.6 µM]. In assay [6], the fluorescence, % of fluorescein control is -0.14% [at 18.6 µM]. Further, the Potency entry in [8], in assay [16], in assay [9], in [12] and in [13] was “inactive” in each case. The Potency in [10] was 11.4 µM (active); in assay [11], 12.7 µM (active); in assay [15], 11.4 µM (active).
For the molecule `Cc1ccccc1N=Nc1ccc(N=Nc2c(O)ccc3ccccc23)c(C)c1`, the molecule was called inactive in assay [1], in assay [14], in assay [3], in [4] and in assay [6]. Besides, the Potency entry in assay [2], in [5], in assay [7], in assay [9], in assay [11] and in assay [12] was “inactive” in each case. Further, the Potency entry in assay [13] was “inactive”.
For `O=S1(=O)c2cccc3cccc(c23)N1CCCN1CCN(c2ccc(F)cc2)CC1`, the outcome in [1], in assay [3], in assay [4] and in assay [6] was inactive. In addition, the Potency entry in assay [2], in [5], in assay [7], in assay [8], in assay [16] and in [9] was “inactive” each time. The Potency entry in assay [12] was “inactive”. Also, the Potency in [10] was 18.8 µM (active); in assay [11], 23.7 µM (active); in assay [15], 23.7 µM (active).
On to `CCN1CCC[C@H]1CNC(=O)c1c(OC)ccc(Br)c1OC`, for which the result in assay [1], in assay [14], in [3], in assay [4] and in assay [6] was inactive. Moreover, the Potency result in assay [2], in assay [5], in [7], in [9], in assay [10] and in assay [15] was “inactive” in each case. Also, the Potency entry in [12] and in [13] was “inactive” each time.
As to `CC[C@]12CCCN3CCc4c(n(c5ccccc45)C(=O)C1)[C@@H]32`, in assay [1], the fluorescence, % of fluorescein is 0.0475% [at 18.6 µM]. For the same molecule, the fluorescence, % of fluorescent control in [2] is -0.0431% [at 18.6 µM]; in assay [3], -0.702% [at 18.6 µM]; in [5], 0.043% [at 18.6 µM]; in assay [7], -0.0508% [at 18.6 µM]. The activity change in assay [14] is 0.026% [at 18.6 µM]. The fluorescence, % of Rose Bengal in assay [4] was 0.0021% [at 18.6 µM]. Also, the fluorescence, % of fluorescein control in [6] is -0.019% [at 18.6 µM]. Further, the Potency in assay [10] is 4.52 µM (active); in assay [11], 4.52 µM (active); in assay [15], 7.17 µM (active); in assay [17], 9.1 µM (active). In addition, the Potency entry in [12], in assay [18], in assay [13] and in assay [19] was “inactive” in each case.
Regarding `CN(C)CC[C@@H](c1ccc(Br)cc1)c1ccccn1`, the outcome in assay [1], in assay [14], in assay [3], in assay [4] and in assay [6] was inactive. Besides, the Potency result in assay [2], in assay [5], in assay [7], in assay [9], in assay [12] and in assay [13] was “inactive” each time.
For `Cn1c(=O)c2c(ncn2CC(O)CO)n(C)c1=O` (stereo unspecified), the fluorescence, % of fluorescein in [1] is -0.0383% [at 18.6 µM]. The activity change in assay [14] was -0.0177% [at 18.6 µM]. Further, the results for the fluorescence, % of fluorescent control in assay [3], in assay [5] and in assay [7] were 0.293% [at 18.6 µM], -0.106% [at 18.6 µM] and -0.0218% [at 18.6 µM], respectively. For the same molecule, the fluorescence, % of Rose Bengal in assay [4] is -0.139% [at 18.6 µM]. Further, the fluorescence, % of fluorescein control in assay [6] was -0.0139% [at 18.6 µM]. The Potency entry in assay [8], in assay [16], in assay [9], in [10], in assay [11] and in assay [12] was “inactive” each time. In [13], the Potency entry was “inactive”.
